Measurements taken from PubChem BioAssay.
Unmarked numbers belong to inactive results. The rule behind the calls is not given here.

These compounds were tested on Botulinum neurotoxin type F light chain protease (Clostridium botulinum) (assay: Botulinum neurotoxin type F light chain protease inhibition, multiplex microsphere flow cytometry, validation set (AID 588459)). Conditions: multiplex microsphere protease substrate cleavage assay, at 10 µM, active compounds read high.
Work on `O=C1CCCC(=O)C1=Cc1c[nH]c2ccccc12` yielded an inhibition of 3%.
With `COc1ccc2[nH]c3c(c2c1)CCNC3C1CC=C(C)CC1` (configuration not stated) the inhibition was -1.7%.
In the case of `Cc1cc(=O)oc(C)c1C(=O)NCCC(C)C`, the inhibition is reported as -1.3%.
`O=C(O)COc1ccc2occ(C(=O)c3ccccc3)c2c1` was tested, and the inhibition was -1.3%.
`COc1ccc(/C=C(/C#N)c2cccnc2)cc1OC` was tested, and the inhibition was -0.3%.
`C#C[C@]1(O)CC[C@H]2[C@@H]3CCc4cc(O)ccc4[C@H]3CC[C@@]21C` gave an inhibition of -3.8%.
`C#CCN(C)CCCOc1ccc(Cl)cc1Cl` was tested, and the inhibition was 1.1%.
For `CC(=O)N1N=C(c2cccs2)CC1c1ccc(C)o1` (configuration not stated), the inhibition was -1.2%.
`O=C(NC1CC1)C1CCN(C2CCN(C(=O)Cc3ccc(F)cc3)CC2)CC1` was tested, and the inhibition was -2.4%.
In the case of `CC(=O)OCC#CCSc1nc2ccccc2n1C`, the inhibition is reported as 0.7%.
`CC(C)CC(=O)Nc1ccc2oc(-c3ccncc3)nc2c1` was tested, and the inhibition was 1.4%.
Compound `O=C(O)CCCN1C(=O)NC2NC(=O)NC21` (configuration not stated) has an inhibition of 0.1%.
Work on `O=C(Nc1nc2ccccc2s1)c1ccc(F)cc1` yielded an inhibition of -5.1%.
Compound `CC(C)CC(NC(=O)c1cccc(Cl)c1)C(=O)O` (configuration not stated) has an inhibition of -4.2%.
`C[C@H]1C[C@@H]2[C@H]([C@@H](O)C[C@@]3(C)[C@H]2CC[C@]3(O)C(=O)CO)[C@@]2(C)C=CC(=O)C=C12` showed an inhibition of -2.2%.
`NS(=O)(=O)c1cc(C2(O)NC(=O)c3ccccc32)ccc1Cl` (configuration not stated) was tested, and the inhibition was -0.2%.
Work on `CC(C)COC(=O)C1C(=O)CC(C)(O)C(C(=O)OCC(C)C)C1c1cccnc1` (configuration not stated) yielded an inhibition of 2.5%.
